# Data: PubChem BioAssay (Tox21)
# Unmarked numbers belong to inactive results. Calls come from the whole dose curve; as a rule, active = well fitted curve in the direction sought with a large enough effect in the repeat runs; inconclusive = weak or mixed curves; inactive = flat fitted curve, though single readings scatter.
# Test: qHTS assay to test for compound auto fluorescence at 590 nm (red) in HepG2 cells (AID 720674)
# Conditions: HepG2 autofluorescence, red 540/590 nm, 1 h; series mostly up to 91.3 µM; fluorescence, relative to Rose Bengal: at the top concentration
# Text: U.S. Tox21 Program National Center for Advancing Translational Sciences [NCATS] NIH Chemical Genomics Center [NCGC] U.S. Environmental Protection Agency [EPA] National Institutes of Environmental Health Sciences [NIEHS] National Toxicology Program [NTP] U.S. Food and Drug Administration [FDA] Tox21 Assay Overview: Compound auto fluorescence often interferes with screening of the compound library against various biological targets and signaling pathways. Some of these compounds may have fluorophoric properties. Such properties may interfere with the assay outputs resulting in false positives and/or negatives. To decrease such complications and ensure the compound activities are relevant in terms of biological response, the Tox21 10K compound library was screened for auto fluorescence. From the fluorophores used as reporter signals in our screening assays, the auto fluorescence equivalencies of compounds against three fluorophores have been evaluated: Triamterene, Fluorescein and Rose Bengal sodium for blue, green and red fluorescence, respectively. The fluorescence intensities were measured using Excitation/Emission wavelengths at 405/460nm, 485/535nm and 540/590nm for blue, green and red labels, respectively. This assay includes the red fluorescence data.
# Tox21 Assay Protocol Summary: 2,000 HepG2 cells in 5 uL of culture medium (MEM containing 10% FBS) per well were dispensed into black wall/clear bottom 1536-well plates using a Multidrop Combi Dispenser (ThermoFisher Scientific, Waltham, MA). The assay plates were incubated overnight at 37 C to allow cell attachment to the well bottom, followed by the transfer of 23 nL compound or DMSO vehicle by a pintool work station (Kalypsys , San Diego, CA). After the assay plates were incubated for 1 hr at 37 C and 5% CO2, fluorescence intensities in the assay plates were measured by an Envision (PerkinElmer, Shelton, CT) plate reader using three labels for measuring blue, green and red fluorescence at […] 460, 535 and 590 nm respectively.
# % is set by controls: 0 for no effect and ±100 for the full control effect.
row,SMILES,"fluorescence, relative to Rose Bengal"
1,CCCCCCCCCCCCC,0.328%
2,CNC(=O)C(c1ccccc1)c1ccccc1,0.0295%
3,CC1(N)CCC(C(C)(C)N)CC1 (stereo not given),0.0333%
4,CCCOC(=O)CCCCC(=O)OCCC,0.524%
5,BrC/C=C/CBr,-0.458% [at 18.6 µM]
6,O=C(O)C(=O)Nc1cccc(-c2nn[nH]n2)c1,0.227% [at 46 µM]
7,CCCCCCCCC(=O)OCC,0.0081%
8,NS(=O)(=O)c1ccc(Cl)c(S(N)(=O)=O)c1,0.525% [at 46 µM]
9,CCCCCCCCCCCCCCCCI,0.0421% [at 18.6 µM]
10,CCN(CCO)c1cccc(C)c1,-0.098%
11,C1=CCC(c2ccccc2)CC1 (stereo not given),-0.0948%
12,CC(C)=CC(C)(C)C,-0.0223%
13,Nc1ccc(/C=C/c2ccc(N)cc2S(=O)(=O)O)c(S(=O)(=O)O)c1,0.413% [at 46 µM]
14,Nc1ccnc(=O)[nH]1,-0.0955%
15,CC(C)(c1ccc(Oc2ccc3c(c2)C(=O)OC3=O)cc1)c1ccc(Oc2ccc3c(c2)C(=O)OC3=O)cc1,-0.0721%
16,CCc1nccnc1C,-0.0327%
17,Cc1ccccc1C(=O)N1CC/C(=N\OS(=O)(=O)O)c2ccc(Cl)cc21,-0.0464% [at 46 µM]
18,CC1=NN(c2ccc(S(=O)(=O)O)cc2)C(=O)C1N=Nc1ccccc1 (stereo not given),-0.198%
19,CN(C)CCCNCCC#N,0.0436%
20,O=S(=O)(O)SSS(=O)(=O)O,-0.315%

row,SMILES,"fluorescence, relative to Rose Bengal"
1,COc1ccc(OC)c(NC(=O)CC(C)=O)c1,0.0789%
2,c1ccc(CNc2ncnc3nc[nH]c23)cc1,0.0007%
3,CCCCCCCCCCCCOC(C)=O,-0.469%
4,COC(/C=C(\C)CCC=C(C)C)OC,0.0514%
5,CCC1COC(=O)O1 (stereo not given),-0.15%
6,CCOC(=O)CCCCCCCCC(=O)OCC,0.715%
7,C=CCOc1cc(Cl)ccc1C(=O)NCCN(CC)CC,0.162% [at 46 µM]
8,O=C1NC2NC(=O)NC2N1 (stereo not given),0.311%
9,CC(C)CCCCCCOC(=O)C1CCCCC1C(=O)OCCCCCCC(C)C (stereo not given),-0.0046%
10,Cc1ccccc1C,-0.213% [at 95.7 µM]
11,O=C(COCCOCCOCC(=O)Nc1c(I)cc(I)c(C(=O)O)c1I)Nc1c(I)cc(I)c(C(=O)O)c1I,0.0341% [at 46 µM]
12,CC(=O)OCCCc1ccccc1,-0.153%
13,CCC(C)N (stereo not given),-0.0112%
14,CCCO,-0.457%
15,Cc1c(C(C)C)c(=O)n(-c2ccccc2)n1C,-0.0573% [at 46 µM]
16,C=CC(C)(O)CC/C=C(\C)CC (stereo not given),-0.146%
17,COC(=O)CCC(=O)O,-0.71%
18,Oc1ccccc1Cc1ccccc1O,0.031%
19,O=C(O)CCNC(=O)c1ccccc1,0.0231% [at 46 µM]
20,Cc1nc2ccccc2c(=O)o1,-0.0799%
